Measured values published in PubChem BioAssay (NCI).
About 79,000 compounds went through this panel and 15% of them were active in at least one assay; those are over-represented in the sample as a whole. Unmarked numbers belong to inactive results. Activity calls are given as the source filed them. Rule as the data show it: active = growth inhibition above about 70%; inactive = the rest.

Experiments:
[1] = NCI Yeast Anticancer Drug Screen. Data for the rad52 strain (AID 147);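 also: 0% = growth of vehicle-treated control cultures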; settings: S. cerevisiae rad52 mutant growth inhibition, active compounds read high
Procedure, shortened: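 Genetically altered yeast (DNA damage repair defect) treated with compound; inhibition calculated relative to vehicle.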

[2] = NCI Yeast Anticancer Drug Screen. Data for the wt1 strain (AID 149);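 also: 0% = growth of vehicle-treated wt1 cultures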; settings: S. cerevisiae wt1 strain (SPY 50644) growth inhibition, active compounds read high
Procedure, shortened: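 wt1 yeast, compound-treated; % growth inhibition vs vehicle control.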

[3] = NCI Yeast Anticancer Drug Screen. Data for the rad50EPP+ strain (AID 151);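 also: 0% = growth of vehicle-treated control cultures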; settings: S. cerevisiae rad50 mutant strain, active compounds read high
Procedure, shortened: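 Strain rad50EPP+; compound exposure; % growth inhibition vs vehicle.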

[4] = NCI Yeast Anticancer Drug Screen. Data for the mgt1 strain (AID 153); settings: S. cerevisiae mgt1 mutant growth inhibition, active compounds read high
Procedure, shortened: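 Read-out: yeast growth inhibition vs vehicle control. Strain mgt1, drawn from a panel altered in DNA damage repair or cell cycle control.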

[5] = NCI Yeast Anticancer Drug Screen. Data for the rad50 strain (AID 155);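 also: 0% = growth of vehicle-only cultures of the same strain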; settings: S. cerevisiae rad50 strain growth inhibition, active compounds read high
Procedure, shortened: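 Genetically altered yeast (DNA repair pathway); compound treatment; growth inhibition vs vehicle ctrl.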

[6] = NCI Yeast Anticancer Drug Screen. Data for the mec2-1 strain (AID 157); settings: S. cerevisiae mec2-1 strain, active compounds read high
Procedure, shortened: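 Cells of the genetically defined mec2-1 yeast strain are incubated with test compound. Inhibition of growth is calculated against vehicle-treated controls.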

[7] = NCI Yeast Anticancer Drug Screen. Data for the rad14 strain (AID 159);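 also: 0% = growth of vehicle-treated control cultures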; settings: S. cerevisiae rad14 strain growth inhibition, active compounds read high
Procedure, shortened: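 Test compounds were applied to a repair-deficient yeast strain. Its growth was then compared with that of cultures given vehicle alone, and inhibition was expressed relative to those controls.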

[8] = NCI Yeast Anticancer Drug Screen. Data for the sgs1 mgt1 strain (AID 161);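 also: 0% = growth of cultures given vehicle only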; settings: S. cerevisiae sgs1 mgt1 strain, active compounds read high
Procedure, shortened: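 Inhibition of yeast growth, normalised to vehicle-treated controls, is reported for a strain bearing genetic alterations in DNA damage repair.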

[9] = NCI Yeast Anticancer Drug Screen. Data for the CLN2oe strain (AID 163);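 also: 0% = growth of vehicle-only control cultures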; settings: S. cerevisiae CLN2oe strain, active compounds read high
Procedure, shortened: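 Strain altered in cell-cycle control, incubated with compound; growth compared to solvent-treated controls.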

[10] = NCI Yeast Anticancer Drug Screen. Data for the cln2 rad14 strain (AID 165);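 also: 0% = growth equal to vehicle treated cultures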; settings: S. cerevisiae cln2 rad14 strain, active compounds read high
Procedure, shortened: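 The screen exposed genetically defined yeast (cln2 rad14) to test compounds and scored growth inhibition relative to vehicle-treated controls.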

[11] = NCI Yeast Anticancer Drug Screen. Data for the bub3 strain (AID 167); settings: S. cerevisiae bub3 mutant strain, active compounds read high
Procedure, shortened: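 Yeast carrying a defined mutation is treated with each compound, and growth is compared with that of vehicle-exposed cells to give inhibition.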

[12] = NCI Yeast Anticancer Drug Screen. Data for the wt2 strain (AID 169);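 also: 0% = growth of vehicle-treated yeast cultures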; settings: S. cerevisiae wt2 strain growth inhibition, active compounds read high
Procedure, shortened: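 Steps: yeast strain treated with compound; growth recorded; inhibition calculated relative to cultures given vehicle alone.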

[13] = NCI Yeast Anticancer Drug Screen. Data for the mlh1 strain (AID 171);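 also: 0% = growth of vehicle-treated control cultures of the same strain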; settings: S. cerevisiae mlh1 strain growth inhibition, active compounds read high
Procedure, shortened: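 Yeast screen: mutant strain plus compound, growth scored against vehicle control wells.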

[14] = NCI Yeast Anticancer Drug Screen. Data for the sgs1 strain (AID 173);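 also: 0% = growth of vehicle-only control cultures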; settings: S. cerevisiae sgs1 mutant, active compounds read high
Procedure, shortened: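 Inhibition of yeast growth served as the measure. The mutant strain was treated with each compound, and growth was normalised to cultures receiving vehicle alone.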

[15] = NCI Yeast Anticancer Drug Screen. Data for the mlh1 rad18 strain (AID 175); settings: S. cerevisiae mlh1 rad18 strain growth inhibition, active compounds read high
Procedure, shortened: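 Compound-treated yeast growth, normalised to vehicle controls. Strain bears defined DNA repair mutations.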

[16] = NCI Yeast Anticancer Drug Screen. Data for the rad18 strain (AID 177); settings: S. cerevisiae rad18 mutant growth inhibition, active compounds read high
Procedure, shortened: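 Inhibition values reflect reduced yeast growth compared with vehicle-treated controls, using a strain engineered with a DNA damage repair defect.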

[17] = at 5.0 µM (retest, dose inferred, filed as 0.5)
[18] = at 50.0 µM (retest, dose inferred, filed as 5.0)

Cc1cc(Cl)ccc1NC(=O)/C(Cl)=C(/Cl)C(=O)O
growth inhibition ([1]; at 1.2 µM): 2%
growth inhibition ([1]; at 3.7 µM): 6%
growth inhibition ([1]; at 11.0 µM): 21%
growth inhibition ([1]; at 33.0 µM): 70% (active)
growth inhibition ([1]; at 100.0 µM): 99% (active)
growth inhibition ([2]; at 1.2 µM): 0%
growth inhibition ([2]; at 3.7 µM): -1%
growth inhibition ([2]; at 11.0 µM): 0%
growth inhibition ([2]; at 33.0 µM): 11%
growth inhibition ([2]; at 100.0 µM): 99% (active)
growth inhibition ([3]; at 1.2 µM): 5%
growth inhibition ([3]; at 3.7 µM): 11%
growth inhibition ([3]; at 11.0 µM): 25%
growth inhibition ([3]; at 33.0 µM): 78% (active)
growth inhibition ([3]; at 100.0 µM): 99% (active)
growth inhibition ([4]; at 1.2 µM): 0%
growth inhibition ([4]; at 3.7 µM): 5%
growth inhibition ([4]; at 11.0 µM): 8%
growth inhibition ([4]; at 33.0 µM): 29%
growth inhibition ([4]; at 100.0 µM): 100% (active)
growth inhibition ([5]; at 1.2 µM): 1%
growth inhibition ([5]; at 3.7 µM): 6%
growth inhibition [5, 17]: -1%
growth inhibition ([5]; at 11.0 µM): 16%
growth inhibition ([5]; at 33.0 µM): 81% (active)
growth inhibition [5, 18]: 22%
growth inhibition ([5]; at 50.0 µM): 99.5% (active)
growth inhibition ([5]; at 100.0 µM): 99% (active)
growth inhibition ([6]; at 1.2 µM): 3%
growth inhibition ([6]; at 3.7 µM): 6%
growth inhibition [6, 17]: 3%
growth inhibition ([6]; at 11.0 µM): 11%
growth inhibition ([6]; at 33.0 µM): 51%
growth inhibition [6, 18]: 23%
growth inhibition ([6]; at 50.0 µM): 97.7% (active)
growth inhibition ([6]; at 100.0 µM): 100% (active)
growth inhibition ([7]; at 1.2 µM): 2%
growth inhibition ([7]; at 3.7 µM): 5%
growth inhibition ([7]; at 11.0 µM): 13%
growth inhibition ([7]; at 33.0 µM): 34%
growth inhibition ([7]; at 100.0 µM): 100% (active)
growth inhibition [8, 17]: 0%
growth inhibition [8, 18]: 37%
growth inhibition ([8]; at 50.0 µM): 99.7% (active)
growth inhibition ([9]; at 1.2 µM): -1%
growth inhibition ([9]; at 3.7 µM): 3%
growth inhibition ([9]; at 11.0 µM): 1%
growth inhibition ([9]; at 33.0 µM): 11%
growth inhibition ([9]; at 100.0 µM): 99% (active)
growth inhibition [10, 17]: -4%
growth inhibition [10, 18]: 11%
growth inhibition ([10]; at 50.0 µM): 98.8% (active)
growth inhibition ([11]; at 1.2 µM): 2%
growth inhibition ([11]; at 3.7 µM): 4%
growth inhibition [11, 17]: 3%
growth inhibition ([11]; at 11.0 µM): 12%
growth inhibition ([11]; at 33.0 µM): 56%
growth inhibition [11, 18]: 37%
growth inhibition ([11]; at 50.0 µM): 99.6% (active)
growth inhibition ([11]; at 100.0 µM): 99% (active)
growth inhibition ([12]; at 1.2 µM): 0%
growth inhibition ([12]; at 3.7 µM): 1%
growth inhibition ([12]; at 11.0 µM): 5%
growth inhibition ([12]; at 33.0 µM): 18%
growth inhibition ([12]; at 100.0 µM): 100% (active)
growth inhibition ([13]; at 1.2 µM): -1%
growth inhibition ([13]; at 3.7 µM): 2%
growth inhibition ([13]; at 11.0 µM): 5%
growth inhibition ([13]; at 33.0 µM): 22%
growth inhibition ([13]; at 100.0 µM): 100% (active)
growth inhibition ([14]; at 1.2 µM): 2%
growth inhibition ([14]; at 3.7 µM): 2%
growth inhibition ([14]; at 11.0 µM): 11%
growth inhibition ([14]; at 33.0 µM): 55%
growth inhibition ([14]; at 100.0 µM): 99% (active)
growth inhibition [15, 17]: 0%
growth inhibition [15, 18]: 17%
growth inhibition ([15]; at 50.0 µM): 99.3% (active)
growth inhibition ([16]; at 1.2 µM): -2%
growth inhibition ([16]; at 3.7 µM): 0%
growth inhibition ([16]; at 11.0 µM): 11%
growth inhibition ([16]; at 33.0 µM): 30%
growth inhibition ([16]; at 100.0 µM): 99% (active)

NC(N)=NC(N)=Nc1ccccc1 (tested in a mixture with another compound)
growth inhibition ([1]; at 1.2 µM): -3%
growth inhibition ([1]; at 3.7 µM): -5%
growth inhibition ([1]; at 11.0 µM): -7%
growth inhibition ([1]; at 33.0 µM): 2%
growth inhibition ([1]; at 100.0 µM): 48%
growth inhibition ([2]; at 1.2 µM): -1%
growth inhibition ([2]; at 3.7 µM): -1%
growth inhibition ([2]; at 11.0 µM): 0%
growth inhibition ([2]; at 33.0 µM): 11%
growth inhibition ([2]; at 100.0 µM): 32%
growth inhibition ([3]; at 1.2 µM): -1%
growth inhibition ([3]; at 3.7 µM): -2%
growth inhibition ([3]; at 11.0 µM): -16%
growth inhibition ([3]; at 33.0 µM): -9%
growth inhibition ([3]; at 100.0 µM): 18%
growth inhibition ([4]; at 1.2 µM): -1%
growth inhibition ([4]; at 3.7 µM): -2%
growth inhibition ([4]; at 11.0 µM): 0%
growth inhibition ([4]; at 33.0 µM): 6%
growth inhibition ([4]; at 100.0 µM): 41%
growth inhibition ([5]; at 1.2 µM): 2%
growth inhibition ([5]; at 3.7 µM): -3%
growth inhibition [5, 17]: -2%
growth inhibition ([5]; at 11.0 µM): 1%
growth inhibition ([5]; at 33.0 µM): 1%
growth inhibition [5, 18]: 7%
growth inhibition ([5]; at 50.0 µM): 56.6%
growth inhibition ([5]; at 100.0 µM): 55%
growth inhibition ([6]; at 1.2 µM): 3%
growth inhibition ([6]; at 3.7 µM): 3%
growth inhibition [6, 17]: 4%
growth inhibition ([6]; at 11.0 µM): 4%
growth inhibition ([6]; at 33.0 µM): 12%
growth inhibition [6, 18]: 16%
growth inhibition ([6]; at 50.0 µM): 35.7%
growth inhibition ([6]; at 100.0 µM): 48%
growth inhibition ([7]; at 1.2 µM): -1%
growth inhibition ([7]; at 3.7 µM): -15%
growth inhibition ([7]; at 11.0 µM): -11%
growth inhibition ([7]; at 33.0 µM): -19%
growth inhibition ([7]; at 100.0 µM): 60%
growth inhibition [8, 17]: 3%
growth inhibition [8, 18]: -6%
growth inhibition ([8]; at 50.0 µM): 66.8%
growth inhibition ([9]; at 1.2 µM): -2%
growth inhibition ([9]; at 3.7 µM): -6%
growth inhibition ([9]; at 11.0 µM): -13%
growth inhibition ([9]; at 33.0 µM): -1%
growth inhibition ([9]; at 100.0 µM): 37%
growth inhibition [10, 17]: 33%
growth inhibition [10, 18]: -77%
growth inhibition ([10]; at 50.0 µM): 23.6%
growth inhibition ([11]; at 1.2 µM): -7%
growth inhibition ([11]; at 3.7 µM): 2%
growth inhibition [11, 17]: 20%
growth inhibition ([11]; at 11.0 µM): 10%
growth inhibition ([11]; at 33.0 µM): 9%
growth inhibition [11, 18]: 6%
growth inhibition ([11]; at 50.0 µM): 49.8%
growth inhibition ([11]; at 100.0 µM): 29%
growth inhibition ([12]; at 1.2 µM): -1%
growth inhibition ([12]; at 3.7 µM): -1%
growth inhibition ([12]; at 11.0 µM): 3%
growth inhibition ([12]; at 33.0 µM): 20%
growth inhibition ([12]; at 100.0 µM): 77% (active)
growth inhibition ([13]; at 1.2 µM): 5%
growth inhibition ([13]; at 3.7 µM): 4%
growth inhibition ([13]; at 11.0 µM): 5%
growth inhibition ([13]; at 33.0 µM): -13%
growth inhibition ([13]; at 100.0 µM): 41%
growth inhibition ([14]; at 1.2 µM): 2%
growth inhibition ([14]; at 3.7 µM): 7%
growth inhibition ([14]; at 11.0 µM): 20%
growth inhibition ([14]; at 33.0 µM): 49%
growth inhibition ([14]; at 100.0 µM): 90% (active)
growth inhibition [15, 17]: -4%
growth inhibition [15, 18]: -9%
growth inhibition ([15]; at 50.0 µM): 47%
growth inhibition ([16]; at 1.2 µM): 3%
growth inhibition ([16]; at 3.7 µM): -3%
growth inhibition ([16]; at 11.0 µM): 3%
growth inhibition ([16]; at 33.0 µM): 6%
growth inhibition ([16]; at 100.0 µM): 61%
